Measured values reported in PubChem BioAssay.
Unmarked numbers belong to inactive results. No rule for the calls is given here.

The molecules below were run against Pantothenate synthetase (Mycobacterium tuberculosis (strain ATCC 25618 / H37Rv)) (UniProt P9WIL5) (assay: Recombinant Mtb pantothenate synthetase (PanC) inhibitors, coupled enzyme, confirmatory (AID 375;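 also: 0% = full reaction with vehicle and 100% = no enzyme background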)). Details: coupled enzyme assay; at 10 µM, stronger effect = higher value.
Pantothenate synthetase (Mycobacterium tuberculosis (strain ATCC 25618 / H37Rv)), sequence (P9WIL5 whole entry, looked up): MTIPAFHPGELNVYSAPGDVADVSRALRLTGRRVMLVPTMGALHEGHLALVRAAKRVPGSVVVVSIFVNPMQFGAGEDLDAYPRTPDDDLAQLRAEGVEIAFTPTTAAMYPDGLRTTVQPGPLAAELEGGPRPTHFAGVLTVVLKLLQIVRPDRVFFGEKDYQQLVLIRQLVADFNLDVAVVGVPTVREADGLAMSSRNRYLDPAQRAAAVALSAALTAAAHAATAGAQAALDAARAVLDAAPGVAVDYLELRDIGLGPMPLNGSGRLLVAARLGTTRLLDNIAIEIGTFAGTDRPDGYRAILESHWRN

Compound	inhibition [%]
Cc1cc(NC(=O)c2cc(-c3ccco3)on2)n(-c2ccccc2)n1	0
Nn1c(SCC(=O)Nc2ccc3c(c2)OCCO3)nnc1C(F)(F)F	4
Cc1nnc(SCC(=O)NC(C)(C)C)n1CCc1ccccc1	0
COC(=O)CSc1ncccc1-c1nc2ccccc2[nH]1	0
Cc1nnc(C)c2c(C)n(Cc3ccc4c(c3)OCO4)c(C)c12	0
COC(=O)c1cc2oc(C)cc2n1CC(=O)Nc1ccc(C)c(C)c1	0
CC(C)Oc1ccc(-c2nn(-c3ccccc3)cc2/C=c2\sc3ncnn3c2=O)cc1	0
CC1=C(C)CC2C(=O)N(c3cccc4ccccc34)C(=O)C2C1 (stereo not drawn)	0
CCC1(C(=O)OC)NC(c2cccc(F)c2)C2C(=O)N(C)C(=O)C21 (stereo not drawn)	3
CCSc1nnc(NC(=O)c2ccccn2)s1	1
COc1ccc(CCn2c(C)cc(C(=O)CSc3nnnn3C)c2C)cc1	0
CC(C)Cc1nc2oc3c(N4CCN(CCO)CC4)ncnc3c2c2c1CCCC2	0
CCOc1ccc(-c2nnn(CCC(=O)O)n2)cc1OC	0
Nc1nnnn1/N=C/c1ccccc1OCc1ccccc1	0
CC(O)c1c(OCc2ccccc2)ncnc1OCc1ccccc1 (stereo not drawn)	0
COc1cccc(-c2cc(C(=O)Nc3c(C)nn(Cc4ccccc4)c3C)no2)c1	0
CCn1c(=S)sc2nc(C)sc21	1
CCOC(=O)c1c(NC(=O)CSc2nnc(-c3cccnc3)o2)sc(C)c1C	4
